From PubChem
Only some compounds are listed: those with a hit (about 3.4% of all), similar ones and a draw of the others.
MITF primary: MITF inhibitors, primary screen, biochemical, AlphaScreen, human. Microphthalmia-associated transcription factor (Homo sapiens), O75030. AlphaScreen MITF homodimerization, bead proximity signal. inhibition, % at 2.6 µM. 0.91% of 650,000 active; in the data active = inhibition above about 50%
Target sequence (O75030 whole entry, looked up): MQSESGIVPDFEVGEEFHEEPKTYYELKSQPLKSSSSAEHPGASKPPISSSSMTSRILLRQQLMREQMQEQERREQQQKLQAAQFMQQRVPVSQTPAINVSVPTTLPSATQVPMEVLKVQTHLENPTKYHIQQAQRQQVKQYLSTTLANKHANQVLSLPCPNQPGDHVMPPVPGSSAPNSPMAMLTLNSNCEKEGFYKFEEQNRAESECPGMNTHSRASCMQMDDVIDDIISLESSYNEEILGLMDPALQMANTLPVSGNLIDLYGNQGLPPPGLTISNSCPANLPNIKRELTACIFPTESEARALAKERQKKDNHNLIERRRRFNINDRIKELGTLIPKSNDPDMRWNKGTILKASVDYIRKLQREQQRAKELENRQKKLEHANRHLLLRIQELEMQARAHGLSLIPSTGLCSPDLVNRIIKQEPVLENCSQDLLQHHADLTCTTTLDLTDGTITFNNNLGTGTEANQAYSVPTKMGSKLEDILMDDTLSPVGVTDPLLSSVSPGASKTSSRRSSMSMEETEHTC
GPR151 activ: activators of human GPR151, primary screen, cell-based, PathHunter beta-arrestin, luminescence; G-protein coupled receptor 151 (Homo sapiens), Q8TDV0; PathHunter beta-arrestin GPR151 cells; activation, % at 11.2 µM; 1% of 650,000 active; AID 1508602, 2020; in the data active = activation above about 4.9%
TEAD-YAP block: TEAD-YAP interaction inhibition, primary screen, TEAD-YAP interaction inhibitor project, luminescence, HEK-TIYL cells | TEAD-Gal4/YAP UAS-luciferase luminescence | inhibition, % at 9.12 µM | 1.4% of 640,000 active | AID 1259422, 2018; in the data active = inhibition above about 32%
FBW7 act: FBW7 E3 ligase activators, primary screen, biochemical, AlphaScreen, human | F-box/WD repeat-containing protein 7 (Homo sapiens), Q969H0 | AlphaScreen FBW7–phospho-cyclin E peptide binding, activator screen | normalized activity (activation), % at 26.1 µM | 0.13% of 650,000 active; in the data active = normalized activity above about 1.9%;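 note: purified mutant Fbw7 with reduced substrate affinity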
MITF inh conf: MITF inhibitors, retest of hits, confirmation, biochemical, AlphaScreen, triplicate. 16% of 4,700 active. shares compounds with MITF primary. inhibition, % at 2.6 µM. AlphaScreen MITF homodimerization, biotin/His-MITF beads;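 active = inhibition above a cutoff derived from the DMSO control wells, cut at about 28% in these data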;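 note: inhibitors lower the bead chemiluminescence by keeping MITF from dimerizing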
AS interf DR: AlphaScreen optical interference compounds, dose response, counter-screen, biochemical, HTS; shares compounds with MITF primary; AlphaScreen optical interference counterscreen, cell-free; IC50, µM; 6% of 480 active; call rule not given here
AS interf ctr: AlphaScreen optical interference compounds, counter-screen for MITF inhibitor project, biochemical, triplicate | shares compounds with MITF primary | LysRS AlphaScreen counterscreen, signal interference | inhibition, % at 2.6 µM | 7.6% of 4,700 active | AID 1259376, 2018;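 active = inhibition above a cutoff derived from the DMSO control wells, cut at about 30% in these data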
Large screens that a line does not name were inactive (follow-up assays come after a bar, where shown).

Oc1c(C=Nc2ccccc2)sc2ccccc12	none
Fc1ccc(-c2cc(N3CCN(c4ccccn4)CC3)nc(-c3cccnc3)n2)cc1	MITF primary 73.2 | MITF inh conf inactive | AS interf ctr inactive
CCOc1ccc(CN(C)CCN(C)C)cc1	MITF primary 85 | MITF inh conf inactive | AS interf ctr inactive
Cc1cc(NC(=O)C2CCN(C(=O)c3ccc(-n4cccc4)cc3)CC2)no1	MITF primary 51.3 | MITF inh conf 47.0 | AS interf DR inactive | AS interf ctr inactive
CCOc1cc(CN2CCN(Cc3ccc(Cl)cc3)CC2)ccc1OC	MITF primary 61 | MITF inh conf inactive | AS interf ctr inactive
Cn1c(CNc2nc(-c3ccccc3)cs2)nnc1SCC(=O)N1CCOCC1	none
Cc1cc(C)n2nc(C(=O)Nc3ccc(Br)c(C)c3)nc2n1	MITF primary 50.9 | MITF inh conf inactive | AS interf ctr inactive
CCOC(=O)C1=C(C)N=c2s/c(=C\c3ccc(-c4cccc(C(=O)O)c4)o3)c(=O)n2C1c1ccc2c(c1)OCO2 (stereo not drawn)	none
O=C(c1ccc(Cn2ccnc2)cc1)N1CCN(Cc2nc3ccccc3[nH]2)CC1	MITF primary 87.3 | MITF inh conf inactive | AS interf ctr inactive
Clc1cccc(CN2CCN(C3CCCCCC3)CC2)c1	MITF primary 68.6 | MITF inh conf inactive | AS interf ctr inactive
COc1cc(C(=O)NCCC(=O)NC2CCCCCCC2)cc(OC)c1OC	MITF primary 78 | MITF inh conf inactive | AS interf ctr inactive
COc1ccccc1NC(=O)CNCCCN1CCOCC1	MITF primary 61 | MITF inh conf inactive | AS interf ctr inactive
CCn1c2ccccc2c2cc(CN3CCN(Cc4cc(OC)c(OC)cc4[N+](=O)[O-])CC3)ccc21	MITF primary 82 | MITF inh conf inactive | AS interf ctr inactive
COC(=O)c1ccc(C)c(NS(=O)(=O)c2ccc(OC)c(OC)c2)c1	none
Cc1nn(C(=O)c2ccc3c(c2)OCO3)c(N)c1-c1ccccc1	MITF primary 52 | MITF inh conf inactive | AS interf ctr inactive
CCOC(=O)c1ccc(NC(=O)CCOc2ccccc2)cc1	MITF primary 75 | MITF inh conf inactive | AS interf ctr inactive
Clc1cc(Cl)c(OCCCN2CCNCC2)c(Cl)c1	MITF primary 56 | MITF inh conf inactive | AS interf ctr inactive
COc1ccc(CCNC(=O)c2cc(Nc3ccnn3C)nc3ccccc23)cc1	MITF primary 69 | MITF inh conf inactive | AS interf ctr inactive
COc1ccc(C(=O)NCC(=O)NCC(=O)OCc2ccccc2)cc1	MITF primary 54.3 | MITF inh conf inactive | AS interf ctr inactive
Cc1ccnc(NC(=O)NCCCSc2ccccc2)n1	none
O=C(Nc1ccc(Oc2ccccc2)cc1)c1ccnc(-c2cccs2)c1	MITF primary 56.8 | MITF inh conf 53.3 | AS interf DR inactive | AS interf ctr inactive
CCOC(=O)CN1C(=O)c2ccccc2S1(=O)=O	none
CC(=O)Oc1cccc(/C=c2/sc3nc(=O)c(Cc4ccc(F)cc4)nn3c2=O)c1	none
O=C(C1CCN(Cc2nc3ccccc3[nH]2)CC1)N1CCN(c2ccc(F)cc2)CC1	MITF primary 58 | MITF inh conf inactive | AS interf ctr inactive
O=C(Nc1ccc(Nc2ccc(-n3cccn3)nn2)cc1)c1ccccc1Cl	MITF primary 58 | MITF inh conf inactive | AS interf ctr inactive
CCCCOc1ccc(C(=O)NNC(=O)CNC(=O)c2ccc(C(C)(C)C)cc2)cc1	none
N/C(=N\N=C\c1ccc2c(c1)OCO2)SC1CC(=O)N(c2ccc(C(=O)O)cc2)C1=O (stereo not drawn)	none
CCOc1ccc(CN2CCN(Cc3cccc(OC)c3OC)CC2)cc1	MITF primary 78.7 | MITF inh conf inactive | AS interf ctr inactive
Cc1ccc(-c2noc(C3CCCN(S(=O)(=O)c4ccc(C(C)(C)C)cc4)C3)n2)o1 (stereo not drawn)	MITF primary 77 | MITF inh conf inactive | AS interf ctr inactive
COc1ccc(CCNc2cc(N3CCCC3)ccc2[N+](=O)[O-])cc1OC	none
CCC(C)NCCOCCOc1ccc(OC)cc1 (stereo not drawn)	MITF primary 84 | MITF inh conf inactive | AS interf ctr inactive
O=C(OCc1ccc([N+](=O)[O-])cc1Cl)c1ccccc1	none
COc1ccc(CNCc2c(C(=O)N3C[C@@H](C)O[C@@H](C)C3)nc3sccn23)cc1	none
O=C1CCCN1CCn1cnc2c(NCCOc3ccccc3)nc(Nc3ccc(-n4ccnc4)cc3)nc21	none
N#CCC(=O)N/N=C/c1cccc(Br)c1	none
CC(C)(C)c1nn2cnnc2n(/N=C/c2ccccc2I)c1=O	none
Cc1c(N/N=C(\C#N)C(=O)c2ccccc2)c(=O)n(-c2ccccc2)n1C	none
Cc1cc(C)c(C)c(S(=O)(=O)N2CCN(c3cccc(C(F)(F)F)c3)CC2)c1C	MITF primary 63.3 | MITF inh conf inactive | AS interf ctr inactive
Cc1ccc(-c2csc(NC(=O)c3cc(Cl)cc(Cl)c3)n2)c(C)c1	MITF primary 75.5 | MITF inh conf inactive | AS interf ctr inactive
COc1ccccc1CNCC(=O)c1ccc(OC)c(OC)c1	MITF primary 68 | MITF inh conf inactive | AS interf ctr inactive
Fc1ccc(Cn2nnnc2C(c2ccc3ncccc3c2)N2CCCC2)cc1 (stereo not drawn)	none
COc1ccccc1C1(NC(=O)CCn2cccn2)CCCC1	none
CCC[C@@H]1NC(=O)[C@H]2CN(C(=O)NC3CCCCC3)CCN2C1=O	MITF primary 76.7 | MITF inh conf 71.1 | AS interf DR inactive | AS interf ctr inactive
CC(C)(C)c1ccc(Cn2c(=N)n(CC(O)COc3ccccc3)c3ccccc32)cc1 (stereo not drawn)	none
O=C(CN1CCSCC1)N/N=C/c1cccc(C(F)(F)F)c1	MITF primary 56 | MITF inh conf inactive | AS interf ctr inactive
O=C(NCCCN1CCOCC1)c1cc(-c2cccs2)nc2ccccc12	none
O=C1OC(OC(=O)c2ccccc2)C(Nc2ccccc2)=C1Cl (stereo not drawn)	none
COc1cc(C(=O)N2CCN(Cc3ccncc3)CC2)cc(OC)c1OC	MITF primary 76 | MITF inh conf inactive | AS interf ctr inactive
Nc1nccc(-c2ccc3nc(C4COc5ccc(C(=O)NC6CCCC6)cc5C4)[nH]c3c2)n1 (stereo not drawn)	FBW7 act 2.4
CC(=O)c1cccc(NC(=O)c2sc3nc4ccc(C)cc4cc3c2N)c1	none
S=C(Nc1ccc2c(c1)OCO2)Nc1ccc2c(c1)OCO2	none
CCOc1cccc(/C=C2/C(=O)NN(c3cc(Cl)cc(Cl)c3)C2=O)c1O	none
CC(=O)Oc1ccc(C(=O)Nc2cccc(F)c2)cc1	none
CC[C@H](C)[C@@H]1NC(=O)[C@H]2CN(C(=O)NC3CCCCC3)CCN2C1=O	MITF primary 73.5 | MITF inh conf 69.9 | AS interf DR inactive | AS interf ctr inactive
